# Laboratory results published in the emibetuzumab library of Makowski et al. (2022).
# Some of the results follow. No count for the full screen is at hand.
# B1: VH:VL chains; a variant is named by its letters at X, in order (parent)
# chain 1: QVQLVQSGAEVKKPGASVKVSCKASGYTFTDYXMHWVRQAPGQGLEWMGXVNPNXXXTTYNQKFEGRVTMTTDTSTSTAYMELRSLRSDDTAVYYCARXNXLDXWGQGTTVTVSS
# chain 2: DIQMTQSPSSLSASVGDRVTITCSVSSSVSSIYLHWYQQKPGKAPKLLIYSTSNLASGVPSRFSGSGSGTDFTLTISSLQPEDFATYYCQVYSGYPLTFGGGTKVEIK
# Variants of: B1
# Assay: yeast display scFab, FACS + sequencing
# Conditions: with MET
# Summary of the method: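 A yeast surface library of scFab variants carrying heavy-chain CDR mutations went through two magnetic enrichment rounds on Protein A beads coated with HGFR-Fc, then FACS. For sorting, cells were labelled for 3 h at room temperature with 1 nM HGFR-Fc and anti-Myc in PBSB containing 1% milk, and the top 50% of antigen-positive cells were gated. Input and round-3 sorted populations were deep sequenced in two replicates. A sequence was called an antigen binder if it appeared in both antigen-positive samples and a non-binder if it appeared only in the input.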
row,Variant,antigen binding call
1,AARADSGD,no binding
2,DEGRSVAA,no binding
3,DAARAVSS,no binding
4,VAKADALD,no binding
5,FKGEGDSA,no binding
6,VKGKGSAA,binds
7,YRGKGSAA,binds
8,YAEGASSF,no binding
9,VRARGSSF,binds
10,VRERGDWF,no binding
11,VTAESSSF,no binding
12,VRERGSSF,binds
13,VRAGGDSF,no binding
14,YRERGSSF,binds
15,AETAGAAA,no binding
16,DAATAYGS,no binding
17,FRGTGSGD,no binding
18,FATRASGD,no binding
19,FATKGFGD,no binding
20,FRGKGSGD,binds
21,FRTKGSGD,binds
22,VEEEGDGV,no binding
23,YAGTGFWV,no binding
24,DEGGTDAV,no binding

row,Variant,antigen binding call
1,FRGKGAAV,binds
2,FKGKGAVV,binds
3,YKGKGSAV,binds
4,FRGKGASV,binds
5,FREGSASV,no binding
6,FKGKGAAF,no binding
7,FREEGFSV,no binding
8,YKGRASAV,no binding
9,DATGGSGD,no binding
10,FKATTVVD chain 1 S88F,no binding
11,FKGRGAAS,binds
12,AKGKGAAV,no binding
13,YKGGGSAV,binds
14,DKGGGFAV,no binding
15,YRGKGSAV,binds
16,FKGKGAAV,binds
17,YEGGGSAV,no binding
18,FRGKGSAV,binds
19,VKGKGDAV,no binding
20,DAGGADAV,no binding
21,DEGGTDWY,no binding
22,YKRRDAVY,no binding
23,YKRGDAGY,binds
24,YTRGAAGY,no binding

row,Variant,antigen binding call
1,YKRESAGY,binds
2,YARETDVV,no binding
3,DGARNAGV,no binding
4,VTGTGSSA,no binding
5,FRKGGAGS,binds
6,YRKGGFSS,no binding
7,YRKGGAAS,binds
8,FRKRSFSS,no binding
9,YRKGGAGS,binds
10,YRRGAAAA,binds
11,YRTEGAVA,binds
12,DREEGAVA,no binding
13,ARRGSDVA,no binding
14,YRRGGAAA,binds
15,YRRGSAVA,binds
16,YETGAAAA,no binding
17,YTRGADGA,no binding
18,DETGGDWF,no binding
19,VEEEGDWV,no binding
20,VTGTGDWF,no binding
21,YRRGGAVA,binds
22,YREKAAWA,no binding
23,YRRGAAWA,binds
24,YRRGSAWA,binds

row,Variant,antigen binding call
1,YRRGGAWA,binds
2,YTRGADWA,no binding
3,DEGGDDAA,no binding
4,VKGRADSA,no binding
5,VEKTGVGA,no binding
6,YEAGTAVA,no binding
7,YRAESAAA,binds
8,YAAKTAAA,no binding
9,DRAGDAAA,no binding
10,YRAKGAAA,binds
11,YRAGSAAA,binds
12,YRAGTAAA,binds
13,VAEGGYAV,no binding
14,VTAEDFGV,no binding
15,AARADAVA,no binding
16,DGGKNDLA,no binding
17,VKEKGSLF,binds
18,VKEKGYLV,no binding
19,VKGRGSSF,binds
20,VKEKGDSA,no binding
21,YAGRGDWF,no binding
22,YKGRGSWF,binds
23,DKGRGSSA,no binding
24,VTGRGDVF,no binding

row,Variant,antigen binding call
1,VEGRGDVF,no binding
2,YGGRGSWV,no binding
3,VKGRGDSF,no binding
4,VKGRGSVF,binds
5,VTTRADVV,no binding
6,YTGGADAV,no binding
7,DGARGALF,no binding
8,YKGRGALF,binds
9,YKGRGSLF,binds
10,YKARSALF,binds
11,VKGRASGF,no binding
12,VKGRGSLF,binds
13,DAGGADWA,no binding
14,SARTDFWF chain 1 K19N,no binding
15,ATKTAFVS chain 1 M34I,no binding
16,SEAGDAVV,no binding
17,VTTRADVY,no binding
18,FRGESAGV,binds
19,FRGESAGS,binds
20,FKGEGAGV,no binding
21,DAKENDVF,no binding
22,VEGTSDLS,no binding
23,YTKRSSGA,no binding
24,YRKGGSGA,binds

row,Variant,antigen binding call
1,YTTGGDGA,no binding
2,YRKGSSGA,binds
3,YAKADSGA,no binding
4,YRTGGSGA,binds
5,YRRKGSGA,binds
6,FARKGSGA,no binding
7,YKTGGSGA,binds
8,DATGGSGA,no binding
9,VKTGGAGA,no binding
10,YRGKASWD,binds
11,YRGRSSWD,binds
12,DAGTGSWD,no binding
13,YRGRDSWD,binds
14,VTTKSSSA,no binding
15,ATATADWA,no binding
16,DKRKGVAF,no binding
17,VRTEDDWV,no binding
18,VKGRASSV,no binding
19,VRTEDFGV,no binding
20,VRRKSSSV,binds
21,VEAGDSWV,no binding
22,VTGTASSV,no binding
23,VETEGSSV,no binding
24,VRAEGSSV,binds

row,Variant,antigen binding call
1,VRTEDSSV,binds
2,VRAGDSSV,binds
3,VTEEGSSV,no binding
4,VRAGDDGV,no binding
5,VETEGDGV,no binding
6,ATGANAGD,no binding
7,AETGASLS,no binding
8,DTKAADWV,no binding
9,DRRRGALD,binds
10,SRRRGALD,binds
11,DATGGALD,no binding
12,SAREGALD,no binding
13,SGRGNALD,no binding
14,DREGGVSD,no binding
15,VTATADWA,no binding
16,VKGRADWD,no binding
17,SEEEGAGD,no binding
18,VAGTGDGV,no binding
19,YAKRDALA,no binding
20,YRRKDALA,binds
21,YRAKDALA,binds
22,VRRKDFLA,no binding
23,YRGKDALA,binds
24,DTTGSDWV,no binding

row,Variant,antigen binding call
1,VAGTGDVY,no binding
2,VKGRSVGY,no binding
3,YRGRDVGY,no binding
4,VRGRGVGY,binds
5,YRGRGVGY,binds
6,VTGEDDWY,no binding
7,DTKAADVA,no binding
8,SEARSDGY,no binding
9,YKGADFGD,no binding
10,YKGRGYAD,no binding
11,YKGRGFGD,binds
12,YKGRGDAD,binds
13,YKGRGDGD,binds
14,YKGKGFGD,no binding
15,SAGRGYGD,no binding
16,YGGRGDAD,no binding
17,YAGRGDAD,no binding
18,YKGRGYGD,binds
19,YEGGGDVA,no binding
20,VGAEGVWS chain 1 G66S,no binding
21,VEGGGDVD,no binding
22,VAGAGDSV,no binding
23,YKGKGDGD,binds
24,YAGRGDVD,no binding

row,Variant,antigen binding call
1,YAGRGDLD,binds
2,YAGRGVGD,no binding
3,VKTGGDGD,no binding
4,YAGRGDLV,no binding
5,YKGRGVGD,binds
6,VEEEDYSS,no binding
7,FRAGGAAA,binds
8,FRARSAAA,binds
9,FAAKTAAA,no binding
10,FRKGGAAA,binds
11,YRGRSAGA,binds
12,DRGRDAGA,no binding
13,YRGGSAGA,binds
14,VKTGGAWY,no binding
15,VKGRADWY,no binding
16,VKGRGAWY,binds
17,VKGRGFWY,no binding
18,VKGRGSWY,binds
